From PubChem BioAssay (NCI) come the findings set out here.

Test systems include NCI-H23 lung; NCI-H226 lung; NCI-H322M lung; HOP-62 NSCLC; NCI-H460 lung; HOP-92 NSCLC; NCI-H522 lung; A549/ATCC NSCLC; 786-0 renal; COLO 205 colon; DU-145 prostate; K-562 leukemia; MALME-3M melanoma; MDA-MB-231 breast; RXF 393 renal; SF-268 CNS; SF-295 CNS; SF-539 CNS; UACC-257 melanoma; M14 melanoma.
Common to all, as to assay: NCI-60 one-dose screen, 48 h (100 = growth as untreated, 0 = no growth, -100 = all killed)
Holding throughout (settings): 10 µM unless noted

The structures appear in SMILES notation. This is part of a sample that, as a whole, favours compounds with a hit. Of some 83,000 tested, about 20% had one in any assay.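 Step 1: grow cells in 96-well plates. Step 2: add test compound at a single concentration. Step 3: incubate 48 h. Step 4: record percent growth.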 Values without a mark were called inactive. The source made the active and inactive calls. How the source made its calls: active means growth percent below 10; inactive means the rest.

`BrCc1cccc(C[P+](c2ccccc2)(c2ccccc2)c2ccccc2)c1`: the growth in the test on NCI-H23 lung is 87%; in the test on NCI-H226 lung, 73.7%; in the test on NCI-H322M lung it was 89%; in the test with HOP-62 NSCLC it was 33.8%; with NCI-H460 lung it was 48.5%; in the test on HOP-92 NSCLC, 32%. Moreover, the growth with NCI-H522 lung is 24.6%; in the test with A549/ATCC NSCLC, 69.4%; in the test with 786-0 renal, 98.8%; in the test on COLO 205 colon, -35.3% (active); in the test on DU-145 prostate, 64.9%; with K-562 leukemia, 28.8%. Further, the growth was 38.3% in the test with MALME-3M melanoma; 93.2% in the test with MDA-MB-231 breast; 84.4% with RXF 393 renal; 56.4% in the test with SF-268 CNS; 72.2% in the test on SF-295 CNS; 35.4% in the test on SF-539 CNS. For the same molecule, the growth is 14.2% in the test with UACC-257 melanoma and 51.4% with M14 melanoma.
`Cc1onc(-c2ccccc2Cl)c1C(=O)Cl`: the growth with NCI-H23 lung was 114%; in the test with NCI-H226 lung it was 110%; with NCI-H322M lung it was 101%; with HOP-62 NSCLC, 86.5%; in the test with NCI-H460 lung it was 103%; in the test with HOP-92 NSCLC it was 77%. Moreover, the growth in the test with NCI-H522 lung is 108%; in the test on A549/ATCC NSCLC, 96.9%; in the test with 786-0 renal, 101%; with COLO 205 colon it was 108%; with DU-145 prostate it was 121%; in the test on K-562 leukemia, 101%. For the same molecule, the growth with MALME-3M melanoma was 109%; with MDA-MB-231 breast, 101%; with RXF 393 renal it was 115%; with SF-268 CNS, 117%; in the test on SF-295 CNS, 91.7%; in the test on SF-539 CNS, 113%. In addition, the figures for the growth in the test with UACC-257 melanoma and in the test on M14 melanoma were 103% and 108%, respectively.
With `CN(C)CCOC(=O)Nc1ccc(Cc2ccc(NC(=O)OCCN(C)C)cc2)cc1`, the growth in the test with NCI-H23 lung was 94.1% [100 µM]; in the test on NCI-H226 lung it was 111% [100 µM]; in the test on NCI-H322M lung, 96.8% [100 µM]; in the test with HOP-62 NSCLC, 97.7% [100 µM]; in the test on NCI-H460 lung, 92% [100 µM]; with HOP-92 NSCLC, 32.7% [100 µM]. In addition, the growth in the test on NCI-H522 lung was 85.2% [100 µM]; in the test with A549/ATCC NSCLC it was 75.8% [100 µM]; with 786-0 renal it was 60.1% [100 µM]; in the test on COLO 205 colon, 84.2% [100 µM]; in the test with DU-145 prostate, 86.3% [100 µM]; in the test on K-562 leukemia it was -30.1% [100 µM] (active). Besides, the growth in the test with MALME-3M melanoma was 69.1% [100 µM]; with MDA-MB-231 breast, 65.8% [100 µM]; in the test on RXF 393 renal, 32.2% [100 µM]; in the test with SF-268 CNS, 90.3% [100 µM]; in the test on SF-295 CNS, 87.6% [100 µM]; with SF-539 CNS, -66.5% [100 µM] (active). For the same molecule, the growth in the test with UACC-257 melanoma is -61.6% [100 µM] (active); in the test on M14 melanoma it was -38.6% [100 µM] (active).
On to `CCOC(=O)c1c[nH][nH]c1=O`, for which the growth is 93.4% with NCI-H23 lung; 101% with NCI-H226 lung; 122% in the test with NCI-H322M lung; 89.2% in the test on HOP-62 NSCLC; 106% in the test with NCI-H460 lung; 111% in the test with HOP-92 NSCLC. For the same molecule, the growth was 103% with NCI-H522 lung; 125% in the test with A549/ATCC NSCLC; 94.3% with 786-0 renal; 124% in the test on COLO 205 colon; 117% in the test with DU-145 prostate; 116% in the test with K-562 leukemia. The growth in the test on MALME-3M melanoma was 129%; with MDA-MB-231 breast it was 108%; in the test with RXF 393 renal, 110%; in the test on SF-268 CNS, 110%; with SF-295 CNS, 112%; in the test with SF-539 CNS, 94.9%. Further, the growth was 59.1% with UACC-257 melanoma and 96.5% with M14 melanoma.
In the case of `COc1nc(Nc2cccc(C(F)(F)F)c2)nc(OC)n1`, the growth was 97.2% in the test on NCI-H23 lung; 96.8% in the test with NCI-H226 lung; 96.9% with NCI-H322M lung; 98.8% in the test with HOP-62 NSCLC; 106% in the test with NCI-H460 lung; 92.4% in the test on HOP-92 NSCLC. The growth with NCI-H522 lung was 75%; with A549/ATCC NSCLC, 102%; in the test with 786-0 renal it was 96.8%; in the test on COLO 205 colon it was 109%; in the test on DU-145 prostate, 105%; in the test on K-562 leukemia it was 87%. In addition, the growth in the test on MALME-3M melanoma was 116%; in the test on MDA-MB-231 breast, 90.7%; with RXF 393 renal, 102%; in the test on SF-268 CNS, 98.4%; in the test with SF-295 CNS it was 88.4%; in the test on SF-539 CNS, 98%. Moreover, the values for the growth in the test with UACC-257 melanoma and in the test on M14 melanoma were 121% and 113%, respectively.
For `CN(C)c1ccc2nc3ccc(=[N+](C)C)cc-3oc2c1`, the growth with NCI-H23 lung is 9.83% (active); in the test on NCI-H226 lung it was 33.2%; in the test with NCI-H322M lung, 9.08% (active); with HOP-62 NSCLC, 7.12% (active); with NCI-H460 lung it was 35.3%; in the test on HOP-92 NSCLC, 55.9%. In addition, the growth in the test with NCI-H522 lung was -37.4% (active); with A549/ATCC NSCLC, 30.7%; with 786-0 renal, 66.1%; in the test with COLO 205 colon, -10.3% (active); with DU-145 prostate it was 59%; in the test on K-562 leukemia, 16.9%. The growth with MALME-3M melanoma was -21.8% (active); with MDA-MB-231 breast, -14.6% (active); in the test on RXF 393 renal, 89.6%; with SF-268 CNS it was -17.5% (active); with SF-295 CNS, 50.3%; with SF-539 CNS, 7.14% (active). Besides, the growth in the test with UACC-257 melanoma was -30.1% (active); with M14 melanoma it was 3.87% (active).
As for `Cc1ccc(S(=O)(=O)Oc2ccc3sc4c(CO)ccc(NCCN(C)C)c4c(=O)c3c2)cc1`, the growth in the test on NCI-H23 lung was -79.5% [100 µM] (active); in the test with NCI-H226 lung, -42.2% [100 µM] (active); in the test with NCI-H322M lung it was -98.2% [100 µM] (active); in the test with HOP-62 NSCLC, -68.3% [100 µM] (active); with NCI-H460 lung it was -83% [100 µM] (active); in the test on HOP-92 NSCLC, -80.1% [100 µM] (active). Further, the growth in the test on NCI-H522 lung was -74.4% [100 µM] (active); in the test on A549/ATCC NSCLC it was -70.9% [100 µM] (active); in the test on 786-0 renal it was -73.4% [100 µM] (active); with COLO 205 colon it was -87.6% [100 µM] (active); with DU-145 prostate it was -97.6% [100 µM] (active); with K-562 leukemia it was -61.4% [100 µM] (active). In addition, the growth in the test on MALME-3M melanoma was -89.5% [100 µM] (active); in the test with MDA-MB-231 breast, -90.7% [100 µM] (active); in the test on RXF 393 renal it was -57.5% [100 µM] (active); with SF-268 CNS, -61.3% [100 µM] (active); with SF-295 CNS, -78.7% [100 µM] (active); in the test on SF-539 CNS, -93.1% [100 µM] (active). The values for the growth in the test on UACC-257 melanoma and in the test on M14 melanoma were -82% [100 µM] (active) and -96.5% [100 µM] (active), respectively.
In the case of `Clc1ccc(-c2noc(/C=C\c3ccccc3)n2)cc1`, the growth is 101% in the test on NCI-H23 lung; 93.1% in the test with NCI-H226 lung; 87.1% in the test with NCI-H322M lung; 106% in the test with HOP-62 NSCLC; 109% with NCI-H460 lung; 99.3% with HOP-92 NSCLC. In addition, the growth in the test on NCI-H522 lung was 87%; in the test on A549/ATCC NSCLC it was 87.9%; in the test with 786-0 renal, 99.4%; in the test with COLO 205 colon, 105%; with DU-145 prostate, 108%; in the test with K-562 leukemia it was 94.6%. Also, the growth with MALME-3M melanoma was 95%; in the test with MDA-MB-231 breast, 109%; in the test on RXF 393 renal it was 104%; with SF-268 CNS it was 106%; in the test on SF-295 CNS, 89.9%; with SF-539 CNS, 101%. Moreover, the growth in the test with UACC-257 melanoma is 104%; in the test with M14 melanoma, 101%.
